The source of these data is PubChem BioAssay AID602123 (The Scripps Research Institute Molecular Screening Center, 2011).

The campaign covered roughly 360,000 compounds. About 1,500 (0.42%) were called active. Cut-off read from the data, not from the text of the source: active = inhibition above about 13% (passing the limit was not always enough); inactive = the rest. Many of the other results were omitted from the sample, so actives are more common in it than they were.

For this assay, the target named is Lon protease (Escherichia coli (strain K12)) (UniProt P0A9M0). Description: E. coli eLon protease inhibition – biochemical, fluorescence polarization, primary screen (AID 602123).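 Note: 0% = enzyme with probe and DMSO and 100% = no enzyme.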 Particulars: purified E. coli Lon protease, at 7.94 µM, stronger effect = higher value. (Polarisation of emitted light reports the rotation of a fluorescent probe.)
Chain of Lon protease (Escherichia coli (strain K12)) (P0A9M0 whole entry, looked up): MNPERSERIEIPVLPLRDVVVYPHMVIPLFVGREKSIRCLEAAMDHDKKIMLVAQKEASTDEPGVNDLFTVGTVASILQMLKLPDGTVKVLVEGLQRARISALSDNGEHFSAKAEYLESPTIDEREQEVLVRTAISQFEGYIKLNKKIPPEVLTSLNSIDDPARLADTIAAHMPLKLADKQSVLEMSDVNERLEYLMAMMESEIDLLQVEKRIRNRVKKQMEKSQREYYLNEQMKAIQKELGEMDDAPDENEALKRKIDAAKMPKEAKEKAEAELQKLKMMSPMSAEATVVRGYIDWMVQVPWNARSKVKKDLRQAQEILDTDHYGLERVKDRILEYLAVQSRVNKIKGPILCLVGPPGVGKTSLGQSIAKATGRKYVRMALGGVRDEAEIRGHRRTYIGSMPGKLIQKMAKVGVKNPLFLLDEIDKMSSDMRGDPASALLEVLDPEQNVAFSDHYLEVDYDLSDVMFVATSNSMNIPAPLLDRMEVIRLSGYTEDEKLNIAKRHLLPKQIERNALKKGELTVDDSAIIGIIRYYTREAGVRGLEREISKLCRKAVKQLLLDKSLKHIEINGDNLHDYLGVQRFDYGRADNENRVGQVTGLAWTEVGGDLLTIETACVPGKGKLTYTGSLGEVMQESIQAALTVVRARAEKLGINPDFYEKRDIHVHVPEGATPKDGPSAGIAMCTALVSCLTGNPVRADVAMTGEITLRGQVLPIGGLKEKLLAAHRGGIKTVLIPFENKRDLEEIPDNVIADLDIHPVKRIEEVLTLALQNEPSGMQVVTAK
In general, inhibition refers to the drop in the measured response relative to a control, in per cent. As for `COc1ccc(CC(=O)Nc2ccc(-c3nnc(-c4ccccc4)o3)cc2)cc1`, the inhibition is 27.1% (active).
`O=C1c2cccc3c([N+](=O)[O-])ccc(c23)C(=O)N1CC1CCCO1` (configuration not stated): the inhibition was 25.4% (active).
For `COc1ccc(S(=O)(=O)N2CCOCC2)cc1NC(=O)Cc1c(F)cccc1Cl`, the inhibition was 20.4% (active).
Then `Clc1ccc2c(c1)C1=C(C(c3ccncc3)O2)C(c2ccc(Br)cc2)n2ncnc2N1` (configuration not stated), with 0.69% (inactive); and `Cc1ccc(S(=O)(=O)CCC(=O)OCC(=O)N(C)Cc2ccccc2)cc1`, with 5.85% (inactive); and `CCOC(=O)C1CCN(Cc2c(C(=O)N3CCOCC3)nc3c(C)cccn23)CC1`, with -0.49% (inactive).
In the case of `Cc1ccc(-n2c(=O)c(C#N)cc3c(=O)n4ccccc4nc32)cc1C` it was -8.16% (inactive); in that of `CC1=NN(C(=O)CCc2ccccc2O)C(O)(C(F)(F)F)C1` (configuration not stated), 18.2% (active); in that of `NC(Cc1ccccc1)c1csc(Nc2cc(Oc3ccccc3)ncn2)n1` (configuration not stated), -2.31% (inactive).
Then `N#Cc1c(N)nc2c3c(sc(=N)c2c1N)NC(=O)CC3c1ccccc1Cl` (configuration not stated), with -13.5% (inactive); and `Cc1ccc(SCC(=O)Nc2nncs2)cc1`, with 6.67% (inactive).
Regarding `CC(C)n1c(O)c(N=Nc2ccccn2)c2ccccc21`, the inhibition is -4.1% (inactive).
In the case of `CC(C)Oc1ccccc1C(=O)NC(CO)C(=O)O` (configuration not stated) it was -0.19% (inactive).
In the case of `CCCc1cc(=O)[nH]c(SCC(=O)N2CCN(S(=O)(=O)c3ccc(C)cc3C)CC2)n1` it was 22.9% (active); in that of `COc1cccc(N(CC(=O)NCc2ccccc2)C(=O)CCC(=O)Nc2nccs2)c1`, -5.92% (inactive); in that of `COc1ccc(NC(=S)NCc2cccs2)c(OC)c1`, -8.04% (inactive).
With `CCOCC(=O)NCc1ccc2c(c1)cc(C)n2C`, the inhibition was 13.8% (inactive).
In the case of `CCCn1c(SCC(=O)c2ccc3c(c2)OCCO3)nnc1C(C)C` it was 3.55% (inactive).
Then `COCCCNC(=S)NC(=O)c1ccc([N+](=O)[O-])cc1`, with -1.2% (inactive); and `COc1cc(Cl)c(C)cc1NC(=O)CSc1nnc(-c2ccco2)n1CC(C)C`, with -5.33% (inactive).
Turning to `Cc1ccc(S(=O)(=O)N2CCC(C(=O)NCCC3=CCCCC3)CC2)cc1C`, the inhibition is 2.33% (inactive).
In the case of `O=C(CN1CCCSc2ccccc21)N1CCN(S(=O)(=O)c2ccccc2)CC1` it was 4.26% (inactive); in that of `CCCCOCCCNC(=O)C[C@@H]1C[C@@]2(C(=O)OC)CCCCC=C2N(CCC2=CCCCC2)C1=O`, 14.4% (active).
With `O=C(CNCCO)NC12CC3CC(CC(C3)C1)C2`, the inhibition is 1.03% (inactive).
Then `CCN1C(=O)[C@H]2[C@@H](c3ccc(-c4ccc(F)cc4)cc3)N[C@@](Cc3ccccc3)(C(=O)OC)[C@H]2C1=O`, with -0.32% (inactive); and `O=C(COC(=O)Cn1cnc2ccccc21)Nc1cccc2c1C(=O)c1ccccc1C2=O`, with 49.2% (active); and `COc1ccc(-c2ocnc2C(=O)Nc2ccc3c(c2)CCC3)cc1`, with 11.4% (inactive).
Turning to `COC(=O)CSc1ccc2nnc(CCNS(=O)(=O)c3ccc(C)cc3)n2n1`, the inhibition is -1.61% (inactive).
In the case of `O=C(C1CC(=O)N(c2ccc(Br)cc2)C1)N1CCCC1` (configuration not stated) it was -8.68% (inactive).
In the case of `CCN1CCN(C2CCCCC2NS(=O)(=O)c2ccc(Cl)cc2)CC1` (configuration not stated) it was -11.9% (inactive); in that of `CSc1ncccc1C(=O)Nc1nc2ccc(F)cc2s1`, 7.17% (inactive); in that of `Cc1[nH]c2ccccc2c1CCN(Cc1cccs1)C(=S)NC(C)(C)C`, -6.78% (inactive).
Then `C=CCn1c(=S)sc2c(=O)[nH]c(C)nc21`, with 5.17% (inactive); and `CCOC(=O)[C@]12CCCC=C1N(Cc1ccc3c(c1)OCO3)C(=O)[C@H](CC(=O)NCc1cccs1)C2`, with 5.92% (inactive); and `COc1ccc(CC(=O)NCc2nnc(SCC(=O)Nc3nccs3)n2C)cc1`, with -1.92% (inactive).
As for `Cc1cccn2c(=O)c3cc(C#N)c(=NC(=O)c4cccnc4)n(CC4CCCO4)c3nc12` (configuration not stated), the inhibition is 21.1% (active).
Take `COc1cc2cc(CN(CCN3CCCC3)C(=O)Nc3ccccc3Cl)c(=O)[nH]c2cc1OC`: the inhibition was -12.8% (inactive).
In the case of `O=[N+]([O-])c1cccc(C=NN=Cc2ccccc2O)c1` it was 0.97% (inactive); in that of `Oc1ccc2ccccc2c1N=Nc1nccs1`, 43.2% (active); in that of `CCCCCc1ccc(-c2ccc(C(=O)O)cc2)nc1`, -2.2% (inactive).
In the case of `COc1ccc(-c2csc(C(O)c3cccc(Cl)c3)n2)cn1` (configuration not stated) it was -11.3% (inactive).
Then `CCCN1C(=O)C(NC(C)=O)c2cc(OC)ccc21` (configuration not stated), with 16.3% (active).
For `O=c1oc2ccccc2c(CNc2ccccc2)c1[N+](=O)[O-]`, the inhibition is -5.51% (inactive).
Then `COc1cccc(NC(=O)N2C3CCCC2CC(NC(C)=O)C3)c1` (configuration not stated), with -2.6% (inactive); and `COc1ccc(CNCCCO)cc1OC`, with 8.73% (inactive).
Turning to `CN(C)c1ccc(C2N(C)C(=O)c3ccccc3N2C)cc1` (configuration not stated), the inhibition is -1.4% (inactive).
Regarding `CC(C)(C)NC(=O)NC(=O)COC(=O)C1c2ccccc2Oc2ccccc21`, the inhibition was 7.11% (inactive).
